Test results taken from PubChem BioAssay (NCI).
Compounds without any hit were thinned out: in the full panel of roughly 79,000, 15% have a hit. Unmarked numbers belong to inactive results. Activity calls are given as the source filed them. Rule as the data show it: active = growth inhibition above about 70%; inactive = the rest.

Columns and labels:
[1] = NCI Yeast Anticancer Drug Screen. Data for the rad52 strain (AID 147);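 also: 0% = growth of vehicle-treated control cultures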; conditions: S. cerevisiae rad52 mutant growth inhibition, hits give high values
Outline: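 Vehicle-treated cultures served as the reference for growth inhibition of compound-exposed yeast bearing a DNA repair mutation.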

[2] = NCI Yeast Anticancer Drug Screen. Data for the wt1 strain (AID 149);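 also: 0% = growth of vehicle-treated wt1 cultures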; conditions: S. cerevisiae wt1 strain (SPY 50644) growth inhibition, hits give high values
Outline: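 Using yeast strain wt1, compound-induced growth inhibition was determined against vehicle-treated cultures.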

[3] = NCI Yeast Anticancer Drug Screen. Data for the rad50EPP+ strain (AID 151);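 also: 0% = growth of vehicle-treated control cultures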; conditions: S. cerevisiae rad50 mutant strain, hits give high values
Outline: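 In this screen, rad50EPP+ yeast were exposed to compounds. Growth inhibition was scored against vehicle-treated controls.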

[4] = NCI Yeast Anticancer Drug Screen. Data for the mgt1 strain (AID 153); conditions: S. cerevisiae mgt1 mutant growth inhibition, hits give high values
Outline: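 mgt1 strain exposed; growth vs vehicle control recorded as inhibition.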

[5] = NCI Yeast Anticancer Drug Screen. Data for the rad50 strain (AID 155);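 also: 0% = growth of vehicle-only cultures of the same strain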; conditions: S. cerevisiae rad50 strain growth inhibition, hits give high values
Outline: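 Relative growth inhibition (compound vs vehicle) was measured in yeast with a defined repair-gene alteration.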

[6] = NCI Yeast Anticancer Drug Screen. Data for the mec2-1 strain (AID 157); conditions: S. cerevisiae mec2-1 strain, hits give high values
Outline: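 Vehicle-treated cultures served as reference for growth inhibition of compound-exposed mec2-1 yeast.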

[7] = NCI Yeast Anticancer Drug Screen. Data for the rad14 strain (AID 159);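 also: 0% = growth of vehicle-treated control cultures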; conditions: S. cerevisiae rad14 strain growth inhibition, hits give high values
Outline: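 Screen for anticancer potential: a yeast strain altered in DNA damage repair is grown with compound, and reduced growth is quantified against vehicle controls.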

[8] = NCI Yeast Anticancer Drug Screen. Data for the sgs1 mgt1 strain (AID 161);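 also: 0% = growth of cultures given vehicle only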; conditions: S. cerevisiae sgs1 mgt1 strain, hits give high values
Outline: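 Read-out: growth inhibition vs vehicle controls. Cells: mutant yeast strain deficient in DNA damage repair.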

[9] = NCI Yeast Anticancer Drug Screen. Data for the CLN2oe strain (AID 163);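 also: 0% = growth of vehicle-only control cultures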; conditions: S. cerevisiae CLN2oe strain, hits give high values
Outline: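 Inhibition relative to vehicle-treated yeast is reported. Cells: strain with genetic alteration in cell-cycle control, grown with compound.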

[10] = NCI Yeast Anticancer Drug Screen. Data for the cln2 rad14 strain (AID 165);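 also: 0% = growth equal to vehicle treated cultures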; conditions: S. cerevisiae cln2 rad14 strain, hits give high values
Outline: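 Each compound was tested on cln2 rad14 yeast. Inhibition of growth was calculated against vehicle-exposed controls.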

[11] = NCI Yeast Anticancer Drug Screen. Data for the bub3 strain (AID 167); conditions: S. cerevisiae bub3 mutant strain, hits give high values
Outline: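 Screening used yeast with an engineered genetic alteration affecting cell cycle control. Compound-exposed cultures were compared with vehicle cultures, and reduced growth was taken as inhibition.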

[12] = NCI Yeast Anticancer Drug Screen. Data for the wt2 strain (AID 169);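 also: 0% = growth of vehicle-treated yeast cultures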; conditions: S. cerevisiae wt2 strain growth inhibition, hits give high values
Outline: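 Inhibition of yeast growth was determined after compound treatment, normalised to controls receiving only vehicle.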

[13] = NCI Yeast Anticancer Drug Screen. Data for the mlh1 strain (AID 171);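 also: 0% = growth of vehicle-treated control cultures of the same strain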; conditions: S. cerevisiae mlh1 strain growth inhibition, hits give high values
Outline: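 Vehicle-normalised growth inhibition of a repair- or checkpoint-altered yeast strain following compound treatment.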

[14] = NCI Yeast Anticancer Drug Screen. Data for the sgs1 strain (AID 173);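 also: 0% = growth of vehicle-only control cultures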; conditions: S. cerevisiae sgs1 mutant, hits give high values
Outline: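 Screen format: yeast with repair or checkpoint alterations, compound exposure, growth read relative to vehicle.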

[15] = NCI Yeast Anticancer Drug Screen. Data for the mlh1 rad18 strain (AID 175); conditions: S. cerevisiae mlh1 rad18 strain growth inhibition, hits give high values
Outline: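 Vehicle-treated cultures served as the reference for growth inhibition in a yeast strain carrying DNA damage repair alterations exposed to each compound.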

[16] = NCI Yeast Anticancer Drug Screen. Data for the rad18 strain (AID 177); conditions: S. cerevisiae rad18 mutant growth inhibition, hits give high values
Outline: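 Test articles were incubated with altered yeast defective in DNA damage repair. Results are given as inhibition of growth versus vehicle.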

[17] = at 5.0 µM (retest, dose inferred, filed as 0.5)
[18] = at 50.0 µM (retest, dose inferred, filed as 5.0)

Cc1cccc[n+]1C1CCc2c(ccc3ccccc23)C1=O (stereo not drawn)
growth inhibition ([1]; at 1.2 µM): 5%
growth inhibition ([1]; at 3.7 µM): 2%
growth inhibition ([1]; at 11.0 µM): 1%
growth inhibition ([1]; at 33.0 µM): 14%
growth inhibition ([1]; at 100.0 µM): 70% (active)
growth inhibition ([2]; at 1.2 µM): -2%
growth inhibition ([2]; at 3.7 µM): -4%
growth inhibition ([2]; at 11.0 µM): -1%
growth inhibition ([2]; at 33.0 µM): -3%
growth inhibition ([2]; at 100.0 µM): 13%
growth inhibition ([3]; at 1.2 µM): 6%
growth inhibition ([3]; at 3.7 µM): 9%
growth inhibition ([3]; at 11.0 µM): 8%
growth inhibition ([3]; at 33.0 µM): 37%
growth inhibition ([3]; at 100.0 µM): 63%
growth inhibition ([4]; at 1.2 µM): -4%
growth inhibition ([4]; at 3.7 µM): 2%
growth inhibition ([4]; at 11.0 µM): 0%
growth inhibition ([4]; at 33.0 µM): 2%
growth inhibition ([4]; at 100.0 µM): 35%
growth inhibition ([5]; at 1.2 µM): 5%
growth inhibition ([5]; at 3.7 µM): 2%
growth inhibition [5, 17]: -1%
growth inhibition ([5]; at 11.0 µM): 0%
growth inhibition ([5]; at 33.0 µM): 16%
growth inhibition [5, 18]: 40%
growth inhibition ([5]; at 50.0 µM): 74.9% (active)
growth inhibition ([5]; at 100.0 µM): 68%
growth inhibition ([6]; at 1.2 µM): -1%
growth inhibition ([6]; at 3.7 µM): -4%
growth inhibition [6, 17]: 2%
growth inhibition ([6]; at 11.0 µM): -1%
growth inhibition ([6]; at 33.0 µM): 2%
growth inhibition [6, 18]: 70% (active)
growth inhibition ([6]; at 50.0 µM): 74.3% (active)
growth inhibition ([6]; at 100.0 µM): 62%
growth inhibition ([7]; at 1.2 µM): 4%
growth inhibition ([7]; at 3.7 µM): 2%
growth inhibition ([7]; at 11.0 µM): 3%
growth inhibition ([7]; at 33.0 µM): 12%
growth inhibition ([7]; at 100.0 µM): 61%
growth inhibition [8, 17]: 3%
growth inhibition [8, 18]: 55%
growth inhibition ([8]; at 50.0 µM): 93.3% (active)
growth inhibition ([9]; at 1.2 µM): -6%
growth inhibition ([9]; at 3.7 µM): -3%
growth inhibition ([9]; at 11.0 µM): -5%
growth inhibition ([9]; at 33.0 µM): -1%
growth inhibition ([9]; at 100.0 µM): 48%
growth inhibition [10, 17]: 0%
growth inhibition [10, 18]: 26%
growth inhibition ([10]; at 50.0 µM): 26.6%
growth inhibition ([11]; at 1.2 µM): -2%
growth inhibition ([11]; at 3.7 µM): 0%
growth inhibition [11, 17]: -4%
growth inhibition ([11]; at 11.0 µM): 3%
growth inhibition ([11]; at 33.0 µM): 18%
growth inhibition [11, 18]: 70% (active)
growth inhibition ([11]; at 50.0 µM): 98.2% (active)
growth inhibition ([11]; at 100.0 µM): 72% (active)
growth inhibition ([12]; at 1.2 µM): -6%
growth inhibition ([12]; at 3.7 µM): -8%
growth inhibition ([12]; at 11.0 µM): -11%
growth inhibition ([12]; at 33.0 µM): -9%
growth inhibition ([12]; at 100.0 µM): 65%
growth inhibition ([13]; at 1.2 µM): 2%
growth inhibition ([13]; at 3.7 µM): 1%
growth inhibition ([13]; at 11.0 µM): 2%
growth inhibition ([13]; at 33.0 µM): 10%
growth inhibition ([13]; at 100.0 µM): 68%
growth inhibition ([14]; at 1.2 µM): -14%
growth inhibition ([14]; at 3.7 µM): -6%
growth inhibition ([14]; at 11.0 µM): -26%
growth inhibition ([14]; at 33.0 µM): -5%
growth inhibition ([14]; at 100.0 µM): 69%
growth inhibition [15, 17]: 2%
growth inhibition [15, 18]: 73% (active)
growth inhibition ([15]; at 50.0 µM): 89.7% (active)
growth inhibition ([16]; at 1.2 µM): 2%
growth inhibition ([16]; at 3.7 µM): 3%
growth inhibition ([16]; at 11.0 µM): 2%
growth inhibition ([16]; at 33.0 µM): 6%
growth inhibition ([16]; at 100.0 µM): 79% (active)
